Experimental data reported in PubChem BioAssay (EPA / NIEHS).
The source holds several records for some structures; these can differ, active in one and inactive in another. Calls of active or inactive are those of the source. Rule for the calls: active = hit-call score of the fitted dose curve at least 0.9, where 1 is the maximum; inactive = score below 0.9.

Experiments:
Settings in all cases: mRNA level, 48 h; actives raise or lower the signal
[1] = read-out: Intercellular Adhesion Molecule 1 (ICAM1), ICAM1 (gene 3383); assay: LTEA_HepaRG_ICAM1: Life Technologies and Expression Analysis (LTEA) Assay for Intercellular Adhesion Molecule 1 (ICAM1) using HepaRG (AID 2283507)
Summary of the method: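 ICAM1 transcript levels measured by qRT-PCR, normalized to three housekeeping genes (ACTB, GAPDH, POLR2A), after 48 h chemical exposure of HepaRG cells. Duplicate eight-point half-log series from 100 uM in 0.5% DMSO; gain or loss fitted against vehicle.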

[2] = read-out: Insulin-like growth factor-binding protein 1 (IGFBP1), IGFBP1 (gene 3484); assay: LTEA_HepaRG_IGFBP1: Life Technologies and Expression Analysis (LTEA) Assay for Insulin-like growth factor-binding protein 1 (IGFBP1) using HepaRG (AID 2283508)
Summary of the method: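 Read-out is qRT-PCR transcript level normalized to three housekeeping genes, fitted in both directions against 0.5% DMSO. Differentiated HepaRG cells received eight half-log concentrations (top 100 uM) in duplicate for 48 h in serum-free induction medium.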

[3] = read-out: Interleukin 6 (IL6), IL6 (gene 3569); assay: LTEA_HepaRG_IL6: Life Technologies and Expression Analysis (LTEA) Assay for Interleukin 6 (IL6) using HepaRG (AID 2283509)
Summary of the method: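 HepaRG, ~100,000 cells/well, 48 h pre-culture; serum-free induction medium; cmpd 8-pt half-log from 100 uM, 0.5% DMSO, duplicate, 48 h. Lysis in RLT, TaqMan qRT-PCR; gain or loss vs DMSO.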

[4] = read-out: Interleukin 6 Receptor (IL6R), IL6R (gene 3570); assay: LTEA_HepaRG_IL6R: Life Technologies and Expression Analysis (LTEA) Assay for Interleukin 6 Receptor (IL6R) using HepaRG (AID 2283510)
Summary of the method: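 Differentiated HepaRG cells, plated 48 h, then exposed in duplicate for 48 h in serum-free induction medium to 8 half-log concentrations (top 100 uM, 0.5% DMSO). IL6R mRNA measured by TaqMan qRT-PCR, normalized to ACTB/GAPDH/POLR2A; bidirectional fit vs DMSO.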

[5] = read-out: Potassium channel subfamily K member 1 (KCNK1), KCNK1 (gene 3775); assay: LTEA_HepaRG_KCNK1: Life Technologies and Expression Analysis (LTEA) Assay for Potassium channel subfamily K member 1 (KCNK1) using HepaRG (AID 2283511)
Summary of the method: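 Gain or loss of KCNK1 mRNA is the read-out, quantified by qRT-PCR against three housekeeping genes after 48 h chemical treatment of human HepaRG liver cells. Concentrations ran from 100 uM downward in half-log steps, vehicle 0.5% DMSO.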

[6] = read-out: Keratin 19 (KRT19), KRT19 (gene 3880); assay: LTEA_HepaRG_KRT19: Life Technologies and Expression Analysis (LTEA) Assay for Keratin 19 (KRT19) using HepaRG (AID 2283512)
Summary of the method: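 KRT19 transcript measured by TaqMan qRT-PCR, referenced to three housekeeping genes, after HepaRG cells received test chemicals for 48 h. Eight half-log concentrations, top 100 uM, 0.5% DMSO vehicle; increases and decreases both fitted.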

[7] = read-out: JUN Transcription Factor, JUN (gene 3725); assay: LTEA_HepaRG_JUN: Life Technologies and Expression Analysis (LTEA) Assay for JUN Transcription Factor using HepaRG (AID 2283513)
Summary of the method: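 HepaRG cells, 48 h post-plating, exposed 48 h in serum-free induction medium to 8-point half-log series (top 100 uM, 0.5% DMSO), duplicate; mRNA by qRT-PCR (TaqMan, Fluidigm), normalized to ACTB/GAPDH/POLR2A; bidirectional fit vs DMSO.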

[8] = read-out: Lipase C (LIPC), LIPC (gene 3990); assay: LTEA_HepaRG_LIPC: Life Technologies and Expression Analysis (LTEA) Assay for Lipase C (LIPC) using HepaRG (AID 2283514)
Summary of the method: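 Read-out is LIPC transcript level by TaqMan qRT-PCR, normalized to three housekeeping genes, after 48 h chemical treatment of human HepaRG liver cells. Curves span eight concentrations topping at 100 uM; activity in either direction scored relative to 0.5% DMSO.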

[9] = read-out: Lipoprotein lipase (LPL), LPL (gene 4023); assay: LTEA_HepaRG_LPL: Life Technologies and Expression Analysis (LTEA) Assay for Lipoprotein lipase (LPL) using HepaRG (AID 2283515)
Summary of the method: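 Read-out is LPL transcript level by qRT-PCR, normalized to three housekeeping genes and fitted bidirectionally against the DMSO control. Human HepaRG cells received chemicals for 48 h at up to 100 uM.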

[10] = read-out: MicroRNA 122 (MIR122), gene 406906; assay: LTEA_HepaRG_MIR122: Life Technologies and Expression Analysis (LTEA) Assay for MicroRNA 122 (MIR122) using HepaRG (AID 2283516); note: the transcript read is the microRNA miR-122
Summary of the method: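 Differentiated human HepaRG cells in serum-free induction medium exposed 48 h to 8 half-log concentrations from 100 uM in 0.5% DMSO, duplicate. MIR122 quantified by Fluidigm TaqMan qRT-PCR, normalised to ACTB, GAPDH, POLR2A; fold change fitted bidirectionally versus DMSO.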

[11] = read-out: matrix metalloproteinase-10 (MMP10), MMP10 (gene 4319); assay: LTEA_HepaRG_MMP10: Life Technologies and Expression Analysis (LTEA) Assay for matrix metalloproteinase-10 (MMP10) using HepaRG (AID 2283517)
Summary of the method: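 Gain or loss of MMP10 mRNA is fitted relative to the 0.5% DMSO vehicle. The human hepatic line HepaRG receives a 48-hour serum-free exposure, in duplicate, with a maximum concentration of 100 uM.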

MYC, MYC (gene 4609) = assay: LTEA_HepaRG_MYC: Life Technologies and Expression Analysis (LTEA) Assay for MYC using HepaRG (AID 2283518)
Summary of the method: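 MYC transcript changes, up or down relative to 0.5% DMSO, from TaqMan qRT-PCR normalized to three housekeeping genes. Human HepaRG cultures received chemicals for 48 h at eight half-log concentrations up to 100 uM, in duplicate.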

[12] = read-out: matrix metalloproteinase-3 (MMP3), MMP3 (gene 4314); assay: LTEA_HepaRG_MMP3: Life Technologies and Expression Analysis (LTEA) Assay for matrix metalloproteinase-3 (MMP3) using HepaRG (AID 2283519)
Summary of the method: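 HepaRG, human; 48 h dosing, 8 conc. (max 100 uM, half-log), duplicate, 0.5% DMSO. Readout: MMP3 transcript by Fluidigm TaqMan qRT-PCR, ACTB/GAPDH/POLR2A-normalised. Gain or loss fitted vs DMSO.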

[13] = read-out: Paternally Expressed 10 (PEG10), PEG10 (gene 23089); assay: LTEA_HepaRG_PEG10: Life Technologies and Expression Analysis (LTEA) Assay for Paternally Expressed 10 (PEG10) using HepaRG (AID 2283520)
Summary of the method: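 Differentiated HepaRG cells exposed 48 h in serum-free induction medium to eight half-log concentrations topping at 100 uM, 0.5% DMSO, in duplicate. PEG10 mRNA quantified by TaqMan qRT-PCR, normalized to ACTB, GAPDH and POLR2A; bidirectional fit versus DMSO.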

[14] = read-out: Nuclear factor NF-kappa-B p105 subunit (Homo sapiens) (UniProt P19838); assay: LTEA_HepaRG_NFKB1: Life Technologies and Expression Analysis (LTEA) Assay for Nuclear Factor Kappa B Subunit 1 (NFKB1) using HepaRG (AID 2283521)
Summary of the method: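 HepaRG, 48 h exposure; 8-pt half-log series from 100 uM in 0.5% DMSO; duplicates. Readout: NFKB1 mRNA by qRT-PCR (Fluidigm arrays), housekeeping-normalized. Gain/loss fit vs DMSO baseline.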

[15] = read-out: Protein phosphatase 2A (PPP2R4), PTPA (gene 5524); assay: LTEA_HepaRG_PPP2R4: Life Technologies and Expression Analysis (LTEA) Assay for Protein phosphatase 2A (PPP2R4) using HepaRG (AID 2283522)
Summary of the method: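 Differentiated human HepaRG cells in serum-free induction medium were exposed 48 h to 8 concentrations (top 100 µM, half-log steps, duplicate) in 0.5% DMSO. PPP2R4 mRNA was measured by TaqMan qRT-PCR, normalised to ACTB, GAPDH and POLR2A, and fitted bidirectionally versus DMSO.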

[16] = read-out: Phosphatase and tensin (PTEN), PTEN (gene 5728); assay: LTEA_HepaRG_PTEN: Life Technologies and Expression Analysis (LTEA) Assay for Phosphatase and tensin (PTEN) using HepaRG (AID 2283523)
Summary of the method: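 Read-out is PTEN transcript level by multiplexed TaqMan qRT-PCR after 48 h chemical treatment of human HepaRG cultures in serum-free induction medium. Concentrations spanned 100 uM downward in half-log steps, 0.5% DMSO throughout; activity fitted in both directions against vehicle.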

[17] = read-out: solute carrier (SLC22A1), SLC22A1 (gene 6580); assay: LTEA_HepaRG_SLC22A1: Life Technologies and Expression Analysis (LTEA) Assay for solute carrier (SLC22A1) using HepaRG (AID 2283524)
Summary of the method: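 HepaRG (human liver line), 48 h dosing in serum-free induction medium; 8 conc., half-log down from 100 uM, 0.5% DMSO vehicle, duplicates. Endpoint: SLC22A1 mRNA, qRT-PCR, housekeeping-normalized; gain/loss fit vs DMSO.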

[18] = read-out: NAD(P)H dehydrogenase [quinone] 1 (NQO1), NQO1 (gene 1728); assay: LTEA_HepaRG_NQO1: Life Technologies and Expression Analysis (LTEA) Assay for NAD(P)H dehydrogenase [quinone] 1 (NQO1) using HepaRG (AID 2283526)
Summary of the method: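 Differentiated human HepaRG cells in serum-free induction medium, dosed in duplicate for 48 h at 8 half-log concentrations up to 100 uM in 0.5% DMSO. NQO1 mRNA by qRT-PCR normalized to ACTB, GAPDH, POLR2A; bidirectional fit versus DMSO baseline.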

[19] = read-out: Pyruvate Dehydrogenase Kinase 4 (PDK4), PDK4 (gene 5166); assay: LTEA_HepaRG_PDK4: Life Technologies and Expression Analysis (LTEA) Assay for Pyruvate Dehydrogenase Kinase 4 (PDK4) using HepaRG (AID 2283525)
Summary of the method: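 In this multiplexed human HepaRG expression assay, cells are treated 48 h with test chemicals across an eight-point range starting at 100 uM. PDK4 mRNA changes, normalized to ACTB/GAPDH/POLR2A, are fitted in both directions relative to vehicle.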

Measured: AC50

Sequence of Nuclear factor NF-kappa-B p105 subunit (Homo sapiens) (P19838 whole entry, looked up): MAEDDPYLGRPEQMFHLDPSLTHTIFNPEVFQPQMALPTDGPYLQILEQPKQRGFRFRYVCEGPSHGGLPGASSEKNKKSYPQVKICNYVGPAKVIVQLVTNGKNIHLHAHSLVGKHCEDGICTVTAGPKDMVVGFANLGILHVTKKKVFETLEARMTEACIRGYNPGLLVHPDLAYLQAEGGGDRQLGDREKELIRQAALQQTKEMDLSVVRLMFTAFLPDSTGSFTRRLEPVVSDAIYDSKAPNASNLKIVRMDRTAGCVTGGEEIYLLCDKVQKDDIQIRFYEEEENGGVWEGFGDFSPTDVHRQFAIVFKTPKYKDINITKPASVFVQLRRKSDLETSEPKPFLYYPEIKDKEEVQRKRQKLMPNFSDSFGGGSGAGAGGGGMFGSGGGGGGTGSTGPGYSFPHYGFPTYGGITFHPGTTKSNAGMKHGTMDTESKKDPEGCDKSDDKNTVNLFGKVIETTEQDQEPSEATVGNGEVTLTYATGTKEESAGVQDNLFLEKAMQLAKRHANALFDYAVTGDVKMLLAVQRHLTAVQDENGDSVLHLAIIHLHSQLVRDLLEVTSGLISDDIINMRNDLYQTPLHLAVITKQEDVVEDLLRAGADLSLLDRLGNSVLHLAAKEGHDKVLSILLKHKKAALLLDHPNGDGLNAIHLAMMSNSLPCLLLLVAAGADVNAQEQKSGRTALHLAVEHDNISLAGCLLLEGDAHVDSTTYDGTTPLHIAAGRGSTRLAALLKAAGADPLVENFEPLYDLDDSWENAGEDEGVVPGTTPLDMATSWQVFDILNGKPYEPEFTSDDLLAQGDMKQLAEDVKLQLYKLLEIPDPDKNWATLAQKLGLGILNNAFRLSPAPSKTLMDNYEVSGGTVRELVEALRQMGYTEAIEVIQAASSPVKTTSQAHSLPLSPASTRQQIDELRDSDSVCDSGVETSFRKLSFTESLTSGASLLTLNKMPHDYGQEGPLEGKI

CC(C)CCCCCCc1ccc(O)cc1
not listed: [19]
inactive: all other assays above

CC(C)(c1ccc(O)cc1)c1ccc(O)cc1
active: MYC, MYC (gene 4609) 9.92 µM
inactive: [1] | [2] | [3] | [4] | [5] | [6] | [7] | [8] | [9] | [10] | [11] | MYC, MYC (gene 4609) | [12] | [13] | [14] | [15] | [16] | [17] | [19] | [18]

CCCCCCC(C)OC(=O)COc1nc(F)c(Cl)c(N)c1Cl (stereo unspecified)
not listed: [19]
inactive: all other assays above

c1ccc(Nc2ccccc2)cc1
not listed: [19]
inactive: all other assays above

CCCCOCCOCCOCc1cc2c(cc1CCC)OCO2
not listed: [19]
inactive: all other assays above

N#CSCSc1nc2ccccc2s1
active: [4] 84 µM | [10] 69.3 µM | [13] 50 µM | [17] 76.7 µM
not listed: [19]
inactive: all other assays above

CCCCOC(=O)[C@@H](C)Oc1ccc(Oc2ccc(C(F)(F)F)cn2)cc1
active: [13] 5.38 µM
not listed: [19]
inactive: all other assays above

C[C@]12CC[C@@H]3c4ccc(O)cc4C[C@@H](CCCCCCCCCS(=O)CCCC(F)(F)C(F)(F)F)[C@H]3[C@@H]1CC[C@@H]2O (stereo partly specified)
active: [1] 0.0415 µM | [2] 22.3 µM | [3] 13.9 µM | [4] 24.3 µM | [5] 0.0883 µM | [7] 0.0859 µM | [8] 50 µM | [10] 28.7 µM | [11] 0.116 µM | MYC, MYC (gene 4609) 0.0578 µM | [12] 0.084 µM | [13] 5.19 µM | [14] 0.0508 µM | [15] 0.0315 µM | [17] 14.5 µM | [18] 0.0555 µM
inactive: [6] | [9] | [16]

O=C(c1ccccc1)C1CCCCC1
inactive: all assays above

C[C@]12C[C@H](O)[C@H]3[C@@H](CCC4=CC(=O)CC[C@@]43C)[C@@H]1CC[C@@H]2C(=O)CO
not listed: [19]
inactive: all other assays above

CCCOC(=O)c1ccc(C(=O)OCCC)nc1
not listed: [19]
inactive: all other assays above

CCC(C)OC(=O)N1CCCCC1CCO (stereo unspecified)
not listed: [19]
inactive: all other assays above
